Test results: PubChem BioAssay (EPA / NIEHS)
Inconclusive results are not listed. Calls of active or inactive are those of the source. How the source made its calls, unless noted: active means hit-call score of the fitted dose curve at least 0.9, where 1 is the maximum; inactive means score below 0.9.

Experiments:
[1] = read-out: Interleukin-8 (IL8), CXCL8 (gene 3576); assay: BSK_3C_IL8: BioMAP Diversity Plus: 3C Assay for Interleukin-8 (IL8) Biomarker Activity (AID 2283020); conditions: primary human endothelial cells (HUVEC); actives raise or lower the signal
Summary of the method: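 Endothelial primary cells of human umbilical vein origin are dosed with chemical; after 24 h the IL-8 biomarker is measured by ELISA, and concentration–response is fitted in both directions versus DMSO.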

[2] = read-out: Monokine induced gamma interferon (MIG), CXCL9 (gene 4283); assay: BSK_3C_MIG: BioMAP Diversity Plus: 3C Assay for Monokine induced gamma interferon (MIG) Biomarker Activity (AID 2283021); conditions: primary human endothelial cells (HUVEC); actives raise or lower the signal
Summary of the method: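 Endothelial primary cells (human umbilical vein) are dosed with test chemical in the 3C system. MIG levels are measured by ELISA at 24 h and fitted in both directions relative to DMSO.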

[3] = biological target: human Vitamin D Receptor (VDR), VDR (gene 7421) (UniProt P11473); assay: ATG_VDR_TRANS: Attagene TRANS-FACTORIAL HepG2 Assay for human Vitamin D Receptor (VDR) (AID 2283022; active means hit-call score of the fitted dose curve at least 0.9, where 1 is the maximum)
human Vitamin D Receptor (VDR), VDR (gene 7421), sequence (P11473 whole entry, looked up, the tested form may be a part): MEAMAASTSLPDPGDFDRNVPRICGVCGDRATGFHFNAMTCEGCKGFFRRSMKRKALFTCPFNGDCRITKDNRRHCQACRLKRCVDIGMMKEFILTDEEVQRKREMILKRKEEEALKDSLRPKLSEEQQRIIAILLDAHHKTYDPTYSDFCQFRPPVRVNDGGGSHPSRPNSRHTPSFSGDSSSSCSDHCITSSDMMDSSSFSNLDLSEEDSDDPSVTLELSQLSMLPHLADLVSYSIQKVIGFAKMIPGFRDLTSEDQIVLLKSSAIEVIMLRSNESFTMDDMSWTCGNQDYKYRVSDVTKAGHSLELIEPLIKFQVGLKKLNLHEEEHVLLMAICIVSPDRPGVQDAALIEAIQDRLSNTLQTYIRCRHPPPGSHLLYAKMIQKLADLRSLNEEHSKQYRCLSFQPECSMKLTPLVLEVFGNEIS
Summary of the method: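 Steps: transfect HepG2 with GAL4-UAS-driven reporter constructs; dose compounds 24 h; isolate RNA, reverse-transcribe, PCR-amplify with 6-FAM-labelled primer extension and HpaI digestion; quantify fragments by capillary electrophoresis relative to DMSO.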

[4] = BSK_3C_SRB: Viability Assessment in the BioMAP Diversity Plus: 3C Assay (AID 2283023); conditions: primary human endothelial cells (HUVEC);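 further: fitted both ways against DMSO so a hit may be signal rise or drop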
Summary of the method: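 Absorbance at 560 nm of sulforhodamine B-stained (0.1%) total protein served as a cytotoxicity readout in human umbilical vein endothelial cells, 24 h after chemical treatment. Signal was fitted bidirectionally relative to DMSO.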

[5] = BSK_3C_Vis: BioMAP Diversity Plus: 3C Assay for Morphology Visualization (AID 2283025); conditions: primary human endothelial cells (HUVEC);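 further: fitted both ways so gain or loss versus DMSO counts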
Summary of the method: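 Morphology read by light microscopy serves as a background control for the multiplexed 3C assay in human umbilical vein endothelial cells, taken 24 h after dosing, with DMSO as the negative control and bidirectional curve fitting.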

[6] = read-out: Pselectin, SELP (gene 6403); assay: BSK_4H_Pselectin: BioMAP Diversity Plus: 4H Assay for Pselectin Biomarker Activity (AID 2283026); conditions: primary human endothelial cells (HUVEC); actives raise or lower the signal
Summary of the method: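 Endothelial primary cells (human umbilical vein) are dosed, incubated 24 h, and assayed for surface P-selectin by ELISA; responses in either direction are fitted relative to the DMSO negative control.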

[7] = BSK_4H_SRB: Viability Assessment in the BioMAP Diversity Plus: 4H Assay (AID 2283027); conditions: primary human endothelial cells (HUVEC);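 further: cells exposed to compound for 24 h before staining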
Summary of the method: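 Cytotoxicity read-out in primary human endothelial cells: after 24 h compound exposure, cells were TCA-fixed (10%), stained with 0.1% SRB and absorbance taken at 560 nm. Values fitted in both directions relative to DMSO.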

[8] = BSK_BE3C_SRB: Viability Assessment in the BioMAP Diversity Plus: BE3C Assay (AID 2283028); conditions: primary human bronchial epithelial cells
Summary of the method: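 Cells (human bronchial epithelial, primary) are treated with chemicals, and after 24 h the parallel cultures are fixed in 10% TCA. These are then stained with 0.1% SRB and read at 560 nm. Gain or loss of signal is fitted relative to DMSO.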

[9] = read-out: Thrombomodulin, THBD (gene 7056); assay: BSK_3C_Thrombomodulin: BioMAP Diversity Plus: 3C Assay for Thrombomodulin Biomarker Activity (AID 2283029); conditions: primary human endothelial cells (HUVEC); actives raise or lower the signal
Summary of the method: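 Endothelial cells from umbilical vein are dosed with test chemical and incubated 24 h. Thrombomodulin is then quantified by ELISA, with DMSO serving as negative control and activity baseline.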

[10] = read-out: Urokinase-type plasminogen activator receptor (uPAR), PLAUR (gene 5329); assay: BSK_4H_uPAR: BioMAP Diversity Plus: 4H Assay for Urokinase-type plasminogen activator receptor (uPAR) Biomarker Activity (AID 2283030); conditions: primary human endothelial cells (HUVEC); actives raise or lower the signal
Summary of the method: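 Cell-surface uPAR ELISA signal, measured 24 h after dosing human umbilical vein endothelial cells, was analyzed with bidirectional fitting relative to DMSO. Parallel SRB staining of total protein tracked overt cytotoxicity.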

[11] = read-out: Vascular endothelial growth factor receptor 2 (Homo sapiens) (UniProt P35968); assay: BSK_4H_VEGFRII: BioMAP Diversity Plus: 4H Assay for Vascular endothelial growth factor receptor 2 (VEGFR2) Biomarker Activity (AID 2283031); conditions: primary human endothelial cells (HUVEC); actives raise or lower the signal
Summary of the method: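 ELISA read-out of VEGFRII in primary human umbilical vein endothelium, taken 24 h after chemical treatment. Responses are expressed relative to DMSO, with bidirectional fitting.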

[12] = read-out: Human Leukocyte Antigen - DR isotype (HLADR), HLA-DRA (gene 3122); assay: BSK_BE3C_HLADR: BioMAP Diversity Plus: BE3C Assay for Human Leukocyte Antigen - DR isotype (HLADR) Biomarker Activity (AID 2283032); conditions: primary human bronchial epithelial cells; actives raise or lower the signal
Summary of the method: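 Chemicals are dosed onto BE3C bronchial epithelial cultures of human origin and left 24 h. HLA-DR is then measured by ELISA, and the endpoint is fitted in both directions using DMSO as the activity baseline.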

[13] = read-out: Vascular cell adhesion molecule 1 (VCAM1), VCAM1 (gene 7412); assay: BSK_4H_VCAM1: BioMAP Diversity Plus: 4H Assay for Vascular cell adhesion molecule 1 (VCAM1) Biomarker Activity (AID 2283033); conditions: primary human endothelial cells (HUVEC); actives raise or lower the signal;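 further: cell-surface VCAM-1 protein measured by ELISA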
Summary of the method: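 Chemicals are added to primary human umbilical vein endothelial cells. After 24 h, VCAM-1 levels are measured by ELISA. Values come from bidirectional fitting referenced to DMSO.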

[14] = read-out: Interferon-gamma inducible Protein 10 (IP10), CXCL10 (gene 3627); assay: BSK_BE3C_IP10: BioMAP Diversity Plus: BE3C Assay for Interferon-gamma inducible Protein 10 (IP10) Biomarker Activity (AID 2283034); conditions: primary human bronchial epithelial cells; actives raise or lower the signal
Summary of the method: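 IP-10 quantified by ELISA serves as the endpoint. Cells: primary human bronchial epithelium, read 24 h after compound addition. Activity is derived by bidirectional fitting with DMSO as negative control.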

[15] = read-out: Monokine induced gamma interferon (MIG), CXCL9 (gene 4283); assay: BSK_BE3C_MIG: BioMAP Diversity Plus: BE3C Assay for Monokine induced gamma interferon (MIG) Biomarker Activity (AID 2283035); conditions: primary human bronchial epithelial cells; actives raise or lower the signal;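 further: MIG protein measured by ELISA in BE3C cultures after 24 h of dosing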
Summary of the method: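 ELISA quantified MIG after 24 h exposure of primary bronchial epithelial cultures, analysed in both directions relative to DMSO. Cytotoxicity tracked in parallel cultures by sulforhodamine B staining.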

[16] = read-out: Transforming growth factor beta 1 (TGFb1), TGFB1 (gene 7040); assay: BSK_BE3C_TGFb1: BioMAP Diversity Plus: BE3C Assay for Transforming growth factor beta 1 (TGFb1) Biomarker Activity (AID 2283036;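 further: TGF-b1 protein level measured by ELISA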); conditions: primary human bronchial epithelial cells; actives raise or lower the signal
Summary of the method: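 Bronchial epithelial primary cells are treated with test chemical, then TGF-b1 is quantified by ELISA after 24 hours. Values derive from bidirectional fitting against DMSO, with cytotoxicity checked by SRB staining in parallel cultures.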

[17] = read-out: Plasminogen activator inhibitor-1 (PAI1), SERPINE1 (gene 5054); assay: BSK_BE3C_PAI1: BioMAP Diversity Plus: BE3C Assay for Plasminogen activator inhibitor-1 (PAI1) Biomarker Activity (AID 2283037); conditions: primary human bronchial epithelial cells; actives raise or lower the signal
Summary of the method: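 Values derive from bidirectional fitting against DMSO baseline of PAI-1 levels, measured by ELISA in human bronchial epithelial cells 24 h after compound addition.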

[18] = read-out: urokinase plasminogen activator (uPA), PLAU (gene 5328); assay: BSK_BE3C_uPA: BioMAP Diversity Plus: BE3C Assay for urokinase plasminogen activator (uPA) Biomarker Activity (AID 2283038); conditions: primary human bronchial epithelial cells; actives raise or lower the signal;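 further: uPA protein level quantified by ELISA in cell cultures; uPA read one day after compound addition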
Summary of the method: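 Bronchial epithelial cells (human, primary); chemical 24 h; uPA by ELISA; bidirectional fit vs DMSO. SRB (0.1%, after 10% TCA fixation, 560 nm) in parallel cultures for cytotoxicity.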

[19] = read-out: Urokinase-type plasminogen activator receptor (uPAR), PLAUR (gene 5329); assay: BSK_BE3C_uPAR: BioMAP Diversity Plus: BE3C Assay for Urokinase-type plasminogen activator receptor (uPAR) Biomarker Activity (AID 2283039); conditions: primary human bronchial epithelial cells; actives raise or lower the signal;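 further: cells exposed to compound for one day before measurement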
Summary of the method: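 Steps: dose human primary bronchial epithelial cells, incubate 24 h, measure uPAR by ELISA, then fit gain- or loss-of-signal response bidirectionally relative to DMSO.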

[20] = read-out: Matrix Metallopeptidase 1 (MMP1), MMP1 (gene 4312); assay: BSK_BE3C_MMP1: BioMAP Diversity Plus: BE3C Assay for Matrix Metallopeptidase 1 (MMP1) Biomarker Activity (AID 2283024); conditions: primary human bronchial epithelial cells; actives raise or lower the signal
Summary of the method: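 MMP1 signal, measured by ELISA after a 24 h chemical exposure of human primary bronchial epithelial cells, is analysed with bidirectional fitting using DMSO as negative control.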

Measured: outcome

COc1ccc(C)cc1N
not listed: [20]
inactive: all other assays above

CCNc1cccc(C)c1
not listed: [6]
inactive: all other assays above

CCCCN(CCCC)CCCC
not listed: [6]
inactive: all other assays above

Nc1nc(N)c2nc(CNc3ccc(C(=O)N[C@@H](CCC(=O)O)C(=O)O)cc3)cnc2n1
not listed: [6]
inactive: all other assays above

Cc1nc(C)nc(N2C[C@@H](C)N(c3ccnc([C@@H](C)O)n3)[C@@H](C)C2)n1
not listed: [11]
inactive: all other assays above

NS(=O)(=O)c1cc2c(cc1Cl)NCNS2(=O)=O
inactive: all assays above

COCCOC[C@H](CC1(C(=O)NC2CCC(C(=O)O)CC2)CCCC1)C(=O)Oc1ccc2c(c1)CCC2 (some centres undefined)
not listed: [20]
inactive: all other assays above
